This is a sample that favours compounds with a hit; in the whole collection about 6.7% have one here.
T cruzi growth-1: T. cruzi intracellular proliferation inhibitors, primary screen, cell-based, beta-gal Tulahuen parasites, NIH3T3 host, luminescence. inhibition, % at 8.34 µM. AID 624255, 2012. 77,000 compounds, 5.9% hits. T. cruzi beta-gal in NIH3T3, GalScreen luminescence, 90 h;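 active means mean inhibition above about 93%, with at least 55% of replicates each passing it, limit read from the data, passing the limit was not always enough; inconclusive means only one of those two conditions holds; inactive means neither condition holds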
Pf Dd2 growth: P. falciparum Dd2 growth inhibitors, primary screen, SYBR Green fluorescence, single dose replicates | 72 h; hits give low values | activity change, % at 10 µM | 94,000 compounds, 2.3% hits | AID 1159554, 2015; in the data active means activity change below about -80%; inconclusive means no clear call, values can overlap the other calls
C diff HTS: C. difficile growth inhibitors, primary screen, HTS. growth activity, negative = inhibition, % at 16 µg/mL (by protocol). 86,000 compounds, 0.25% hits. AID 1259249, 2017. Clostridium difficile clinical isolate growth, OD600, 24 h; hits give low values;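 active means mean growth activity at or below -80% and every replicate also at or below -80%; inconclusive means mean at or below -80% but some replicate above -80%; inactive means mean growth activity above -80%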;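 further: 0% = DMSO wells and -100% = levofloxacin 16 µg/mL wells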
T cruzi growth-2: T. cruzi intracellular proliferation inhibitors, confirmation, cell-based, NIH3T3 host, beta-gal parasite, luminescence, cherry-pick; shares compounds with T cruzi growth-1; inhibition, % at 8.35 µM; T. cruzi beta-gal in NIH3T3, GalScreen luminescence, 90 h; AID 651739, 2012; 5,600 compounds, 72% hits;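 active means mean replicate inhibition above about 95% and at least 55% of replicates individually reaching it, limit read from the data; inconclusive means only one of the two criteria is met; inactive means neither criterion is met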
T cruzi growth-3: inhibitors of intracellular T. cruzi replication, confirmation, NIH3T3 host cells, beta-gal parasites, cherry-pick, set 2. shares compounds with T cruzi growth-1. T. cruzi beta-gal in NIH3T3, GalScreen luminescence, 90 h. inhibition, % at 2.09 µM. 5,600 compounds, 21% hits. AID 651740, 2012;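 active means mean inhibition above about 95%, with at least 55% of replicates also reaching it, limit read from the data; inconclusive means meets just one of the two conditions; inactive means meets neither condition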;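 further: plate controls were neutral control median for no effect and positive control median for full effect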
NIH3T3 tox: cytotoxicity in mouse NIH/3T3 fibroblasts, confirmation, cytotoxicity control for T. cruzi proliferation inhibitor project, cell-based, cherry-pick, single point; shares compounds with T cruzi growth-1; NIH/3T3 viability, CellTiter-Glo ATP luminescence, 90 h; cytotoxicity (signal decrease), % at 8.35 µM; 5,600 compounds, 14% hits; AID 651742, 2012;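 active means mean signal decrease across replicates above about 35% based on untreated-well scatter, with enough replicates individually passing, limit read from the data; inconclusive means no rule stated though some were filed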;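 further: 0% = median of neutral control wells and 100% = median of positive control wells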
3T3 cytotox 2: NIH/3T3 fibroblast cytotoxicity, confirmation, cytotoxicity control, cell-based, cherry-pick, single point, set 2 | shares compounds with T cruzi growth-1 | NIH/3T3 viability, CellTiter-Glo ATP luminescence, 90 h | inhibition, % at 24.9 µM | 5,600 compounds, 56% hits | AID 651744, 2012;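 active means mean loss of cell viability signal at or above a set limit, and enough replicates individually reaching it; inconclusive means meets only the mean limit or only the replicate share; inactive means meets neither condition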;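 further: 0% = median of neutral control wells and 100% = median of positive control wells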
Starred values were filed as active, the others as inactive; ? = inconclusive; · = not tested or not shown; ! = not confirmed by another sample.

SMILES	T cruzi growth-1	Pf Dd2 growth	C diff HTS	T cruzi growth-2	T cruzi growth-3	NIH3T3 tox	3T3 cytotox 2
C[C@@H]1CCCCO[C@H](CN(C)C(=O)Nc2ccc3c(c2)OCO3)[C@H](C)CN([C@H](C)CO)C(=O)c2cc(NC(=O)Nc3ccccc3)ccc2O1	108*	-47	13	111*	15	-29	-23
N#C[C@@H]1[C@H](c2ccc(-c3ccc(F)cc3)cc2)[C@H](CO)N1c1nc(-c2ccccc2)cs1	101*	32	-9	-11	31	-5	-11
C[C@@H]1CN([C@@H](C)CO)C(=O)c2cc(NC(=O)CCC(F)(F)F)ccc2O[C@@H](C)CCCCO[C@H]1CN(C)Cc1ccccc1	59	-50	-1	·	·	·	·
C[C@@H]1CN([C@H](C)CO)C(=O)Cc2cc(NC(=O)Nc3ccc(F)cc3)ccc2O[C@@H]1CN(C)Cc1ccc(Cl)c(Cl)c1	22	-1	72	·	·	·	·
COCC(=O)Nc1ccc2c(c1)OC[C@@H](C)N(C(=O)Cc1cccnc1)C[C@H](C)[C@H](OC)CN(C)C2=O	-58	3	·	·	·	·	·
C[C@H](CO)N1C[C@H](C)[C@H](CN(C)S(=O)(=O)c2cccc(F)c2)Oc2ncc(-c3cc4ccccc4o3)cc2C1=O	·	-56	9	·	·	·	·
COc1ccc2c3c(n(C)c2c1)[C@@H](CO)N(Cc1ccccc1F)CC31CCN(C(=O)C2CC2)CC1	·	-60	4	·	·	·	·
C[C@H]1CN([C@@H](C)CO)C(=O)c2cc(-c3cccc(F)c3)cnc2O[C@@H]1CN(C)C(=O)C1CCCCC1	59	-47	-7	·	·	·	·
CCCNC(=O)N1C[C@H]2[C@@H](c3ccccc31)[C@@H](CO)N2C(=O)c1ccncc1	13	-5	-7	·	·	·	·
CO[C@H]1CN(C)C(=O)c2ccc(NS(=O)(=O)c3cccc(Cl)c3)cc2OC[C@@H](C)NC[C@@H]1C	97*	20	·	80	13	0	-15
O=S(=O)(N[C@H]1CC[C@@H](CCn2cc(Cc3ccccc3)nn2)O[C@@H]1CO)c1ccccc1F	17	-7	-6	·	·	·	·
C[C@H]1CCCCO[C@H](CN(C)S(=O)(=O)c2ccc(F)cc2)[C@@H](C)CN([C@@H](C)CO)C(=O)c2cc(NC(=O)c3ccccc3)ccc2O1	·	-75	-8	·	·	·	·
Cc1noc(C)c1S(=O)(=O)Nc1cccc2c1O[C@H](CN(C)Cc1ccncc1)[C@H](C)CN([C@H](C)CO)C2=O	22	35	-2	·	·	·	·
CCCC#Cc1cnc2c(c1)C(=O)N([C@@H](C)CO)C[C@@H](C)[C@H](CN(C)C(=O)Nc1ccccc1F)O2	?	-57	-2	115*	89	-5	39*
C[C@@H]1CN([C@H](C)CO)C(=O)c2cc(NC(=O)Nc3cccc4ccccc34)ccc2O[C@H]1CN(C)Cc1ccc(C(F)(F)F)cc1	106*	9	-5	105*	59	20	?
O=C(c1ccc2c(c1)OCO2)N1C[C@H]2[C@@H](c3ccccc31)[C@@H](CO)N2CC1CCCC1	22	-18	4	·	·	·	·
C[C@H]1CCCCO[C@@H](CN(C)C(=O)Nc2ccc(C(F)(F)F)cc2)[C@@H](C)CN([C@@H](C)CO)C(=O)c2cc(NC(=O)Nc3cccc4ccccc34)ccc2O1	90	-1	-18	·	·	·	·
COCC(=O)N(C)C[C@H]1Oc2ncc(C#CC(C)(C)O)cc2C(=O)N([C@@H](C)CO)C[C@@H]1C	·	46	0	·	·	·	·
CO[C@@H]1CN(C)C(=O)c2ccc(NC(=O)c3nc4ccccc4s3)cc2OC[C@@H](C)N(Cc2cccnc2)C[C@@H]1C	102*	-63	-2	109*	?	-17	43*
CC(C)CC#Cc1ccc2c(c1)O[C@H](CN(C)Cc1ccccc1F)[C@H](C)CN([C@@H](C)CO)S2(=O)=O	?	-65	·	107*	83	28	105*
CC(C)CC#Cc1ccc2c(c1)O[C@H](CN(C)C(=O)C1CCOCC1)[C@@H](C)CN([C@H](C)CO)S2(=O)=O	82	-6	0	·	·	·	·
Cc1noc(C)c1NC(=O)N(C)C[C@@H]1OCCCC[C@@H](C)Oc2ccc(NS(=O)(=O)c3c(C)noc3C)cc2C(=O)N([C@H](C)CO)C[C@H]1C	8	-17	-1	·	·	·	·
COc1ccc(CN(C)C[C@@H]2OCCCC[C@H](C)Oc3ccc(NC(=O)Nc4cccc5ccccc45)cc3C(=O)N([C@@H](C)CO)C[C@H]2C)cc1	94	-80	-57	·	·	·	·
COc1ccc(NC(=O)N(C)C[C@H]2OCCCC[C@@H](C)Oc3ccc(N(C)C)cc3C(=O)N([C@H](C)CO)C[C@@H]2C)cc1	105*!	10	-3	53	11	21	34*
Cc1noc(C)c1S(=O)(=O)Nc1ccc2c(c1)C(=O)N([C@H](C)CO)C[C@@H](C)[C@@H](CN(C)Cc1ccc3c(c1)OCO3)OCCCC[C@H](C)O2	104*	-73	3	110*	65	10	34*
SMILES	T cruzi growth-1	Pf Dd2 growth	C diff HTS	T cruzi growth-2	T cruzi growth-3	NIH3T3 tox	3T3 cytotox 2
C[C@@H]1CCCCO[C@H](CN(C)S(=O)(=O)c2ccccc2)[C@H](C)CN([C@H](C)CO)C(=O)c2cc(NC(=O)Nc3ccc(C(F)(F)F)cc3)ccc2O1	87	-72	-7	·	·	·	·
C[C@@H]1CN([C@@H](C)CO)C(=O)c2c(c3ccccc3n2C)-c2ccccc2CO[C@@H]1CN(C)Cc1ccncc1	-10	-56	·	·	·	·	·
O=C(NCCN1CCCC1)[C@@H]1[C@@H](CO)[C@@H]2Cn3c(cccc3=O)[C@H]1N2C(=O)NC1CCCC1	·	-4	-3	·	·	·	·
C[C@H](CO)N1C[C@H](C)[C@H](CN(C)Cc2ccc(Cl)c(Cl)c2)Oc2ccc(NC(=O)Nc3ccc(C(F)(F)F)cc3)cc2CC1=O	77	-48	7	·	·	·	·
COc1ccc(S(=O)(=O)Nc2ccc3c(c2)C(=O)N([C@H](C)CO)C[C@@H](C)[C@H](CN(C)C(=O)Nc2ccc(C(F)(F)F)cc2)O3)cc1	-8	12	-9	·	·	·	·
CCC(=O)Nc1ccc2c(c1)C(=O)N(C)C[C@@H](OC)[C@H](C)CN(C(=O)c1ccc(F)cc1)[C@@H](C)CO2	1	34	·	·	·	·	·
C/C=C/c1cnc2c(c1)C(=O)N([C@H](C)CO)C[C@H](C)[C@H](CN(C)S(=O)(=O)c1ccc(OC)cc1)O2	19	-24	4	·	·	·	·
CO[C@H]1CN(C)C(=O)c2ccc(NC(=O)c3ccc4c(c3)OCO4)cc2OC[C@@H](C)N(CC2CC2)C[C@H]1C	·	-2	·	·	·	·	·
